# Measurements taken from the supplement of paper PMC11732987, “Enantioselective OTUD7B fragment discovery through chemoproteomics screening and high-throughput optimisation” (Communications Chemistry, 2025).
# Values without a mark were called inactive.
# Columns and labels:
# Assay in all cases: log2 ratio of Biotin-Ahx-Ub-VS probe labelling (fragment/DMSO); higher = less target engagement (more negative = stronger competition), active = hit call of the paper (q ≤ 0.05, log2 ratio ≤ -1)
# Conditions in all cases: compound concentration: 200 uM; treatment time: 3 h
# USP19 = molecular target: T1, USP19 (UniProt O94966)
# T1 sequence (whole entry): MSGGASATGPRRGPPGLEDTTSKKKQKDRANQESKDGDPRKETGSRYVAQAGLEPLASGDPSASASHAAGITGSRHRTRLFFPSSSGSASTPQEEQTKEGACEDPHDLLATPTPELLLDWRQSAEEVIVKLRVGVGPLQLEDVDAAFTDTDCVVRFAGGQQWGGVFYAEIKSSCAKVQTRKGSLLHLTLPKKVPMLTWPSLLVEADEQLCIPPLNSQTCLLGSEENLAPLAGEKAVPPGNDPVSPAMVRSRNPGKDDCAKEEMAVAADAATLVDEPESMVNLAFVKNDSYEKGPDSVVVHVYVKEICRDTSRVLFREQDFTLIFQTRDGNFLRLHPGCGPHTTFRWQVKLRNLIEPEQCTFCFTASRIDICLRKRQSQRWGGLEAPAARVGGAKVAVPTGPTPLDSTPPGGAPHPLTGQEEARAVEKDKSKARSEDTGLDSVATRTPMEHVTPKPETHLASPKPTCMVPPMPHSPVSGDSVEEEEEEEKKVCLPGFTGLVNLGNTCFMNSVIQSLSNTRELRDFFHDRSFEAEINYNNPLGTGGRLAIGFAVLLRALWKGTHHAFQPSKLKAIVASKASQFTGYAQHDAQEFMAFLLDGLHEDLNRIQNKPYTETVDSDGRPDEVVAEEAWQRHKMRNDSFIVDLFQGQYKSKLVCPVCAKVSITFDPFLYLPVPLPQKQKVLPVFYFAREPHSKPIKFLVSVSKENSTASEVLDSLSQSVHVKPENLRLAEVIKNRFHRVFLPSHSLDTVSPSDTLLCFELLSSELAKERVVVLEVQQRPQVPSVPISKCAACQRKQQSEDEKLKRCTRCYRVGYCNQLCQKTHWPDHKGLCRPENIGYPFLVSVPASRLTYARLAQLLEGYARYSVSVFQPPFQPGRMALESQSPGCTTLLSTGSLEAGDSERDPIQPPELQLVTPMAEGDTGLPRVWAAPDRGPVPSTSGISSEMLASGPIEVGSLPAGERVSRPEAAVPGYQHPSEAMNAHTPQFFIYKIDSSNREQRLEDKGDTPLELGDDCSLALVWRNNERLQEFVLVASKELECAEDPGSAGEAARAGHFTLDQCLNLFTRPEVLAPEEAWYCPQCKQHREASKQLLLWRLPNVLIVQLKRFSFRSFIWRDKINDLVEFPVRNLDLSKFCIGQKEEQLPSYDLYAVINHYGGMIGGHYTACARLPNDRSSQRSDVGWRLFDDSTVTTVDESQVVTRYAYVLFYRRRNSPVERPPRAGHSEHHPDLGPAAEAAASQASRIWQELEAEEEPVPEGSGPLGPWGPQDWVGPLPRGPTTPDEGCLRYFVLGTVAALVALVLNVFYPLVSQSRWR
# How it was run: (§1)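 HEK293T lysate in Tris/CHAPS/IGEPAL buffer with protease inhibitors (495 µg per sample) was given fragment at 200 µM or vehicle for 3 h, in triplicate. It then received Biotin-Ahx-Ub-VS at 0.5 µM final for 1 h. Labelled DUBs were NeutrAvidin-enriched, digested with LysC and trypsin, and run by diaPASEF LC-MS/MS. Values are average log2 fragment/vehicle ratios by unpaired t-test on global-median-normalised Spectronaut quantities of proteins with ≥2 unique peptides.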
# USP24 = USP24 (UniProt Q9UPU5)
# How it was run: as §1
# USP25 = molecular target: T2, USP25 (UniProt Q9UHP3)
# T2 sequence (whole entry): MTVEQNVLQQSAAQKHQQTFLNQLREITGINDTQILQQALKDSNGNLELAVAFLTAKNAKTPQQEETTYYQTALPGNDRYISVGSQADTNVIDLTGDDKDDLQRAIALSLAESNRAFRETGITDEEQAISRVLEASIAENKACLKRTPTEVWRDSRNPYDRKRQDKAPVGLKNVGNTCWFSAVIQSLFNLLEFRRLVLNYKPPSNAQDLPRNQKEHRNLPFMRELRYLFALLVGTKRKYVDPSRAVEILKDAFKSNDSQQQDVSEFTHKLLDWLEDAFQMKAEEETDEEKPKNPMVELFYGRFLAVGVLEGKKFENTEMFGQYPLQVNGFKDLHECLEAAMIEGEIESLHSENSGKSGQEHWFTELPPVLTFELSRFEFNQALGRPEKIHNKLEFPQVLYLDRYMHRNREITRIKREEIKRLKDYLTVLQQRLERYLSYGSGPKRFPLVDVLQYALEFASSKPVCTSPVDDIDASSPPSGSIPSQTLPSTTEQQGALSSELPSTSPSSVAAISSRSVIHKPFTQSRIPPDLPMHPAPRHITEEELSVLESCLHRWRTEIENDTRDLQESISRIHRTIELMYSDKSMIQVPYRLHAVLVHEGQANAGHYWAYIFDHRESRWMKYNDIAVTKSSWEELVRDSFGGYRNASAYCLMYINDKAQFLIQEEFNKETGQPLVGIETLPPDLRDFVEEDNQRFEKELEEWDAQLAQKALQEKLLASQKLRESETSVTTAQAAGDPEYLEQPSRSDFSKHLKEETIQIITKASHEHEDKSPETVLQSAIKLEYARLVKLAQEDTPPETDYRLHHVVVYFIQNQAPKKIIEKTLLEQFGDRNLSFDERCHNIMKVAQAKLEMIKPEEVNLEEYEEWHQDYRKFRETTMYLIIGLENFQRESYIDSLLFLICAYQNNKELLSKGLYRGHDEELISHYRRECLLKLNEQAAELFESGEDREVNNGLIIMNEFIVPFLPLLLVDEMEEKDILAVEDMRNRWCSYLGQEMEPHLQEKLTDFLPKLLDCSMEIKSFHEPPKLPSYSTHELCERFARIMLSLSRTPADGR
# How it was run: as §1
# USP28 = molecular target: T3, USP28 (UniProt Q96RU2)
# T3 sequence (whole entry): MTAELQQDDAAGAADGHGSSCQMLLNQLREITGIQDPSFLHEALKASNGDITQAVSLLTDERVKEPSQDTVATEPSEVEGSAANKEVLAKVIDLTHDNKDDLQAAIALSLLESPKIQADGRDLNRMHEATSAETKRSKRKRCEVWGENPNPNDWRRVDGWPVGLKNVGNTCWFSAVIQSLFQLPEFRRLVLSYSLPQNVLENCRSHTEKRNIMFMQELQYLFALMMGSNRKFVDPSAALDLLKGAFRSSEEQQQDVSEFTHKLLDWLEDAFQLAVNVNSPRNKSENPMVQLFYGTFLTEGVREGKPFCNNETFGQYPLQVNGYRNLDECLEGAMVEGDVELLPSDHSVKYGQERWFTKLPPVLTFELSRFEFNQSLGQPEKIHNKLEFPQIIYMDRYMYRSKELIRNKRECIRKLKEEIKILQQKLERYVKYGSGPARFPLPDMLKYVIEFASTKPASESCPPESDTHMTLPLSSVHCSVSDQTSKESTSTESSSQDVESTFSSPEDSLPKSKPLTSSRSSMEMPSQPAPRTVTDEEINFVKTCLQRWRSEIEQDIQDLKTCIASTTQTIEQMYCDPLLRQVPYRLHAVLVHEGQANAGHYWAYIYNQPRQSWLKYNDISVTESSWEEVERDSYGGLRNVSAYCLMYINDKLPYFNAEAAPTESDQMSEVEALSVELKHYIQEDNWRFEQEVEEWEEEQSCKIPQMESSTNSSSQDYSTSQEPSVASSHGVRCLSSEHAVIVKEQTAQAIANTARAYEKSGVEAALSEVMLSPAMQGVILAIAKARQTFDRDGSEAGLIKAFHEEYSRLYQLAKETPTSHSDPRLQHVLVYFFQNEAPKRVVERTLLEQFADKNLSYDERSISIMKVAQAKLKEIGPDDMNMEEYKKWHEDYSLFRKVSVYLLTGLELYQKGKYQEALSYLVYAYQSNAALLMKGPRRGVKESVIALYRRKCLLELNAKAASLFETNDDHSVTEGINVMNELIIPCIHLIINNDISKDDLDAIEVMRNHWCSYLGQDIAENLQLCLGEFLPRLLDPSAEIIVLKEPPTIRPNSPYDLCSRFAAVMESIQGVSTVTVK
# How it was run: as §1
# USP24, sequence (Q9UPU5 whole entry): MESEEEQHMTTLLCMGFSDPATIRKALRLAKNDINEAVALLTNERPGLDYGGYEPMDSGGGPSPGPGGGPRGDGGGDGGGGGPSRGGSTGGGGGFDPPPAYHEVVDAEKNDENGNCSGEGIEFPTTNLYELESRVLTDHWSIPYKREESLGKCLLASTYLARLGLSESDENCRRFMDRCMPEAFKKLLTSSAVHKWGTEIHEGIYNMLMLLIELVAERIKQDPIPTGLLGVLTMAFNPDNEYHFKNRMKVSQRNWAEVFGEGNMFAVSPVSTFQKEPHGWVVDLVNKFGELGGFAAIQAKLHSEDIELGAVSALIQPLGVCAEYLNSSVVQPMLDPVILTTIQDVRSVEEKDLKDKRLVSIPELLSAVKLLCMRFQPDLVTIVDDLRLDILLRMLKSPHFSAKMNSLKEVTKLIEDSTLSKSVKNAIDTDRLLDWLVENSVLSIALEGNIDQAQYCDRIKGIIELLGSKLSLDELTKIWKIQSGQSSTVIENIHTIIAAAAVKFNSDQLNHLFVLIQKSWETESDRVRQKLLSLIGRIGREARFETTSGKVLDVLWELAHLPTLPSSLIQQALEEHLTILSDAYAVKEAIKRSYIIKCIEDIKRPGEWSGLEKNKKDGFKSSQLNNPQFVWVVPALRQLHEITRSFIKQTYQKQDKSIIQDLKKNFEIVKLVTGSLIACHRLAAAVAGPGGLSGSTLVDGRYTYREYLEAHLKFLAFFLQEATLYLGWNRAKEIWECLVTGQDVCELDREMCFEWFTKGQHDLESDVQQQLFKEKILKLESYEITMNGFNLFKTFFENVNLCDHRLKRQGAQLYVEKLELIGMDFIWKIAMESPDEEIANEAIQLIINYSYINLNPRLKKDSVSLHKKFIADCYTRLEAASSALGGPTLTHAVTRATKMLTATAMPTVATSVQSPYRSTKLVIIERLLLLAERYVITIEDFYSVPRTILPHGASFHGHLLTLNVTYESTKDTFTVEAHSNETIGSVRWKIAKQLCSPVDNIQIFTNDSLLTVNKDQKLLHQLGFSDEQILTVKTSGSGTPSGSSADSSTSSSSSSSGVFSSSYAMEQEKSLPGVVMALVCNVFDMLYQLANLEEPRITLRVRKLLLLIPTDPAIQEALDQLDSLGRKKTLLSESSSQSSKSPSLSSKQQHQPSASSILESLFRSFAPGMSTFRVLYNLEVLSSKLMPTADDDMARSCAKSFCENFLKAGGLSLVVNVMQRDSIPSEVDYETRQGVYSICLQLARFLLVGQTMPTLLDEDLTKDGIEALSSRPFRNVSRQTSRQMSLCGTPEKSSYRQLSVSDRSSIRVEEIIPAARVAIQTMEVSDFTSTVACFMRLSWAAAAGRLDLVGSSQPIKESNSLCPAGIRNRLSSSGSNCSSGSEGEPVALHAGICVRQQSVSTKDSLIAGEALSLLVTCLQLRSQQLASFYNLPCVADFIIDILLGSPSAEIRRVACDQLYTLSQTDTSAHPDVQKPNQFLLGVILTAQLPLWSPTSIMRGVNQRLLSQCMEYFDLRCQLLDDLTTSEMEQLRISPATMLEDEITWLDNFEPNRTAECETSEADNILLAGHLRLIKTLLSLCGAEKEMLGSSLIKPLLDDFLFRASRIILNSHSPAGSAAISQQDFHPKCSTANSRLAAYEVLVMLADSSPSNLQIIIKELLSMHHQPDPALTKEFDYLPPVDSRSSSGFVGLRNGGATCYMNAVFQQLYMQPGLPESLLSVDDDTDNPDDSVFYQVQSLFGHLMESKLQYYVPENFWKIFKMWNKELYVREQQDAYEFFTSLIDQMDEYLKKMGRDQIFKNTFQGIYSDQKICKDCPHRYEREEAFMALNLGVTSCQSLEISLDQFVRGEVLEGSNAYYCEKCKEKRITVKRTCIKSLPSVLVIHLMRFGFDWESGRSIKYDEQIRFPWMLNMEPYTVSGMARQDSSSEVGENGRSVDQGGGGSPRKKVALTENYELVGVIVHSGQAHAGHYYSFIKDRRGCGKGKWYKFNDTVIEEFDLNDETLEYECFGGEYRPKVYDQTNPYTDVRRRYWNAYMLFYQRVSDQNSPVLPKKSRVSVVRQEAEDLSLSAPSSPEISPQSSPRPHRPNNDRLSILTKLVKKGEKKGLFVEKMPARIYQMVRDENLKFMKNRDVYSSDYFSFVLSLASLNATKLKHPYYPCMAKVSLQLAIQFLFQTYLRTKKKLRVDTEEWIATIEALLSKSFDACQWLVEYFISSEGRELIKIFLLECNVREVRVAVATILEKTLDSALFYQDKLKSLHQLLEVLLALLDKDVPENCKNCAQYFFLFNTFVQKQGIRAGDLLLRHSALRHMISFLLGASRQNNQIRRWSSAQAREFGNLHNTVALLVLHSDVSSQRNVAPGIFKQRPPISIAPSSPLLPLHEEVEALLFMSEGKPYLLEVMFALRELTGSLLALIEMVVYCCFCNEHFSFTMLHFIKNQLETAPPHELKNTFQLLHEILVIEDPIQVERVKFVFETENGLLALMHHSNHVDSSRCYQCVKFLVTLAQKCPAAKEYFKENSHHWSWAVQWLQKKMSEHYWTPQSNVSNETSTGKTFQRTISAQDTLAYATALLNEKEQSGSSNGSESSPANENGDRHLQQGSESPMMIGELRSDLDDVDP
smiles,measurement,setting,value
COc1ccc(-c2csc(NC(=O)CCl)n2)cc1,log2 ratio of Biotin-Ahx-Ub-VS probe labelling,USP19,-0.674
same,log2 ratio of Biotin-Ahx-Ub-VS probe labelling,USP24,-1.44 (active)
same,log2 ratio of Biotin-Ahx-Ub-VS probe labelling,USP25,-0.591
same,log2 ratio of Biotin-Ahx-Ub-VS probe labelling,USP28,-0.741
